# Results as given in publication PMC5540273 (PLoS ONE, 2017).
# Where two headings read alike, the source gives them in different places.
# Tests used:
# FGFR4 = conditions: concentration: 1 μM, replicates: in singlicate; n = 1
# FGR = conditions: concentration: 1 μM, replicates: in singlicate; n = 1
# FLT1 = conditions: concentration: 1 μM, replicates: in singlicate; n = 1
# FLT3-autoinhibited = conditions: concentration: 1 μM, replicates: in singlicate; n = 1
# FLT3 = conditions: concentration: 1 μM, replicates: in singlicate; n = 1
# FLT4 = conditions: concentration: 1 μM, replicates: in singlicate; n = 1
# FRK = conditions: concentration: 1 μM, replicates: in singlicate; n = 1
# FYN = conditions: concentration: 1 μM, replicates: in singlicate; n = 1
# GAK = conditions: concentration: 1 μM, replicates: in singlicate; n = 1
# GCN2(Kin.Dom.2,S808G) = tested on: T1, GCN2(Kin.Dom.2,S808G); conditions: concentration: 1 μM, replicates: in singlicate; n = 1
# T1 construct: gene EIF2AK4
# GRK1 = conditions: concentration: 1 μM, replicates: in singlicate; n = 1
# GRK2 = tested on: T2, GRK2; conditions: concentration: 1 μM, replicates: in singlicate; n = 1
# T2 construct: gene ADRBK1
# GRK3 = tested on: T3, GRK3; conditions: concentration: 1 μM, replicates: in singlicate; n = 1
# T3 construct: gene ADRBK2
# GRK4 = conditions: concentration: 1 μM, replicates: in singlicate; n = 1
# GRK7 = conditions: concentration: 1 μM, replicates: in singlicate; n = 1
# GSK3A = conditions: concentration: 1 μM, replicates: in singlicate; n = 1
# GSK3B = conditions: n = 1
# HASPIN = tested on: T4, HASPIN; conditions: concentration: 1 μM, replicates: in singlicate; n = 1
# T4 construct: gene GSG2
# HCK = conditions: concentration: 1 μM, replicates: in singlicate; n = 1
# HIPK1 = conditions: concentration: 1 μM, replicates: in singlicate; n = 1
# [1] = concentration: 1 μM, replicates: in singlicate
# 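Further: KINOMEscan kinase panel screen.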
smiles,measurement,setting,value
COc1ccc(NC(=O)c2ccc(-c3cc(-c4nnc(C)o4)ccc3C)cc2)cc1 [GW595885],%Inh,FGFR4,0%
same,%Inh,FGR,10%
same,%Inh,FLT1,19%
same,%Inh,FLT3-autoinhibited,0%
same,%Inh,FLT3,0%
same,%Inh,FLT4,0%
same,%Inh,FRK,10%
same,%Inh,FYN,6%
same,%Inh,GAK,0%
same,%Inh,"GCN2(Kin.Dom.2,S808G)",14%
same,%Inh,GRK1,0%
same,%Inh,GRK2,0%
same,%Inh,GRK3,99.2%
same,%Inh,GRK4,22%
same,%Inh,GRK7,0%
same,%Inh,GSK3A,32%
same,%Inh,GSK3B; [1],0%
same,%Inh,HASPIN,21%
same,%Inh,HCK,0%
same,%Inh,HIPK1,0%
CC(=O)Nc1n[nH]c2ncc(-c3ccccc3)cc12 [SB-548492],%Inh,FGFR4,0%
same,%Inh,FGR,16%
same,%Inh,FLT1,25%
same,%Inh,FLT3-autoinhibited,47%
same,%Inh,FLT3,74%
same,%Inh,FLT4,0%
same,%Inh,FRK,0%
same,%Inh,FYN,0%
same,%Inh,GAK,31%
same,%Inh,"GCN2(Kin.Dom.2,S808G)",27%
same,%Inh,GRK1,26%
same,%Inh,GRK2,0%
same,%Inh,GRK3,0%
same,%Inh,GRK4,18%
same,%Inh,GRK7,31%
same,%Inh,GSK3A,78%
same,%Inh,GSK3B; 1 µM,50%
same,%Inh,HASPIN,42%
same,%Inh,HCK,9%
same,%Inh,HIPK1,45%
Cc1cc(N2CCC(NS(=O)(=O)c3ccc(F)cc3)CC2)nc(Nc2cccc(C#N)c2)n1.O=C(O)C(F)(F)F [GSK1653537],%Inh,FGFR4,0%
same,%Inh,FGR,26%
same,%Inh,FLT1,35%
same,%Inh,FLT3-autoinhibited,0%
same,%Inh,FLT3,4%
same,%Inh,FLT4,0%
same,%Inh,FRK,8%
same,%Inh,FYN,19%
same,%Inh,GAK,0%
same,%Inh,"GCN2(Kin.Dom.2,S808G)",6%
same,%Inh,GRK1,0%
same,%Inh,GRK2,0%
same,%Inh,GRK3,16%
same,%Inh,GRK4,22%
same,%Inh,GRK7,0%
same,%Inh,GSK3A,0%
same,%Inh,GSK3B; [1],0%
same,%Inh,HASPIN,0%
same,%Inh,HCK,0%
same,%Inh,HIPK1,0%
CSc1nn2c(=O)cc(N3CCOCC3)nc2n1Cc1cccc(Cl)c1Cl [GSK2347225],%Inh,FGFR4,15%
same,%Inh,FGR,30%
same,%Inh,FLT1,24%
same,%Inh,FLT3-autoinhibited,0%
same,%Inh,FLT3,0%
same,%Inh,FLT4,0%
same,%Inh,FRK,11%
same,%Inh,FYN,17%
same,%Inh,GAK,9%
same,%Inh,"GCN2(Kin.Dom.2,S808G)",1%
same,%Inh,GRK1,20%
same,%Inh,GRK2,0%
same,%Inh,GRK3,0%
same,%Inh,GRK4,17%
same,%Inh,GRK7,0%
same,%Inh,GSK3A,16%
same,%Inh,GSK3B; [1],8%
same,%Inh,HASPIN,0%
same,%Inh,HCK,0%
same,%Inh,HIPK1,11%
COc1ccc(Nc2nccc(N3CCC(NC(=O)c4cccc(NC(C)=O)c4)C3)n2)cc1 (centres unmarked) [GSK1379732],%Inh,FGFR4,3%
same,%Inh,FGR,27%
same,%Inh,FLT1,23%
same,%Inh,FLT3-autoinhibited,0%
same,%Inh,FLT3,0%
same,%Inh,FLT4,6%
same,%Inh,FRK,0%
same,%Inh,FYN,0%
same,%Inh,GAK,16%
same,%Inh,"GCN2(Kin.Dom.2,S808G)",9%
same,%Inh,GRK1,0%
same,%Inh,GRK2,2%
same,%Inh,GRK3,49%
same,%Inh,GRK4,0%
same,%Inh,GRK7,0%
same,%Inh,GSK3A,4%
same,%Inh,GSK3B; [1],0%
same,%Inh,HASPIN,46%
same,%Inh,HCK,0%
same,%Inh,HIPK1,0%
Cn1ccc2ncnc(Nc3ccc(Oc4cccc(Cl)c4)c(Cl)c3)c21,%Inh,FGFR4,0%
same,%Inh,FGR,0%
same,%Inh,FLT1,0%
same,%Inh,FLT3-autoinhibited,17%
same,%Inh,FLT3,0%
same,%Inh,FLT4,18%
same,%Inh,FRK,4%
same,%Inh,FYN,1%
same,%Inh,GAK,0%
same,%Inh,"GCN2(Kin.Dom.2,S808G)",28%
same,%Inh,GRK1,25%
same,%Inh,GRK2,51%
same,%Inh,GRK3,0%
same,%Inh,GRK4,7%
same,%Inh,GRK7,20%
same,%Inh,GSK3A,22%
same,%Inh,GSK3B; [1],23%
same,%Inh,HASPIN,21%
same,%Inh,HCK,25%
same,%Inh,HIPK1,32%
FC(F)(F)c1cc(Nc2nccc(-c3c(-c4ccc(Cl)cc4)nn4ncccc34)n2)ccc1Cl [GW829351],%Inh,FGFR4,0%
same,%Inh,FGR,0%
same,%Inh,FLT1,0%
same,%Inh,FLT3-autoinhibited,0%
same,%Inh,FLT3,0%
same,%Inh,FLT4,0%
same,%Inh,FRK,0%
same,%Inh,FYN,0%
same,%Inh,GAK,0%
same,%Inh,"GCN2(Kin.Dom.2,S808G)",0%
same,%Inh,GRK1,0%
same,%Inh,GRK2,0%
same,%Inh,GRK3,0%
same,%Inh,GRK4,10%
same,%Inh,GRK7,0%
same,%Inh,GSK3A,26%
same,%Inh,GSK3B; [1],0%
same,%Inh,HASPIN,0%
same,%Inh,HCK,0%
same,%Inh,HIPK1,3%
CC(C)N1CCC(n2cnc(-c3ccc(F)cc3)c2-c2ccnc(N)n2)CC1 [SB-223132],%Inh,FGFR4,0%
same,%Inh,FGR,16%
same,%Inh,FLT1,0%
same,%Inh,FLT3-autoinhibited,0%
same,%Inh,FLT3,0%
same,%Inh,FLT4,0%
same,%Inh,FRK,1%
same,%Inh,FYN,0%
same,%Inh,GAK,2%
same,%Inh,"GCN2(Kin.Dom.2,S808G)",0%
same,%Inh,GRK1,0%
same,%Inh,GRK2,0%
same,%Inh,GRK3,0%
same,%Inh,GRK4,4%
same,%Inh,GRK7,0%
same,%Inh,GSK3A,17%
same,%Inh,GSK3B; [1],0%
same,%Inh,HASPIN,12%
same,%Inh,HCK,0%
same,%Inh,HIPK1,30%
FC(F)(F)c1ccc(-c2nn3ncccc3c2-c2ccnc(Nc3cccc(C(F)(F)F)c3)n2)cc1 [GW828205],%Inh,FGFR4,3%
same,%Inh,FGR,58%
same,%Inh,FLT1,12%
same,%Inh,FLT3-autoinhibited,0%
same,%Inh,FLT3,0%
same,%Inh,FLT4,8%
same,%Inh,FRK,0%
same,%Inh,FYN,0%
same,%Inh,GAK,0%
same,%Inh,"GCN2(Kin.Dom.2,S808G)",0%
same,%Inh,GRK1,11%
same,%Inh,GRK2,0%
same,%Inh,GRK3,0%
same,%Inh,GRK4,25%
same,%Inh,GRK7,0%
same,%Inh,GSK3A,1%
same,%Inh,GSK3B; [1],10%
same,%Inh,HASPIN,0%
same,%Inh,HCK,10%
same,%Inh,HIPK1,39%
Nc1nc(-c2ccc3c(N)n[nH]c3c2)cc(N2CCCCC2)n1 [GSK2228768],%Inh,FGFR4,0%
same,%Inh,FGR,12%
same,%Inh,FLT1,24%
same,%Inh,FLT3-autoinhibited,0%
same,%Inh,FLT3,0%
same,%Inh,FLT4,1%
same,%Inh,FRK,0%
same,%Inh,FYN,18%
same,%Inh,GAK,0%
same,%Inh,"GCN2(Kin.Dom.2,S808G)",0%
same,%Inh,GRK1,0%
same,%Inh,GRK2,0%
same,%Inh,GRK3,30%
same,%Inh,GRK4,0%
same,%Inh,GRK7,0%
same,%Inh,GSK3A,0%
same,%Inh,GSK3B; [1],0%
same,%Inh,HASPIN,0%
same,%Inh,HCK,0%
same,%Inh,HIPK1,0%
